Sampled rows, rich in hits. Any-hit rate of the full collection: about 3.1%.
PAX8 reporter – PAX8 transcriptional activity inhibition. AID 652154. 1.2% of 360,000 active. inhibition, % at 12.6 µM. RMG-I TPO-luciferase reporter, SteadyGlo, 24 h;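 active means mean replicate inhibition at least 60% with every replicate also reaching 60%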;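 further: luciferase light reporting Pax8 driven TPO promoter activity; plate controls were median of neutral control wells for no effect and mitoxantrone controls for full effect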
TWEAK-Fn14 inh – TWEAK-Fn14 signaling inhibition. TWEAK-stimulated Fn14 reporter cells, luciferase luminescence, 8 h. inhibition, % at 10 µM. 2% of 360,000 active; in the data active means inhibition above about 50%
TROY NFkB inh – TROY signaling inhibition; Q293 LMP1-TROYcd NF-kB luciferase reporter, 4 h; inhibition, % at 10 µM; 0.98% of 360,000 active;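 active means compounds whose plate-normalised and pattern-corrected inhibition of the luciferase reporter signal at the single screening dose is 50% or more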
LGR2 antag – Drosophila LGR2 receptor signaling inhibition; HEK293 LGR2, CRE-luciferase, bursicon-stimulated, 4 h; inhibition, % at 9.99 µM; 0.35% of 380,000 active;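 active means drop in luminescence signal, shown as inhibition above about 50% in the replicate tests, limit read from the data, passing the limit was not always enough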;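 further: agonist challenge used bursicon conditioned medium at about half maximal strength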
EBV LMP1 NFkB – reduces LMP1-driven NF-kappaB luciferase signal; LMP1-induced NF-kappaB luciferase reporter cells, luminescence; inhibition, % at 12.5 µM; 0.69% of 350,000 active; AID 504558; in the data active means inhibition above about 41%;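 further: 0% = neutral control wells and 100% = reference inhibitor control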
EWS-Fli block – EWS/Fli transcriptional activity inhibition | A673 NR0B1-luciferase reporter, viability-normalised | inhibition, % at 12.6 µM | 0.67% of 350,000 active;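 active means mean inhibition of at least 50% after viability correction, with every replicate also passing that limit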;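 further: firefly luciferase signal divided by Alamar Blue viability fluorescence both relative to DMSO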
* marks the source's active call; other numbers are inactive results; ? = inconclusive; nt = no result shown.

SMILES	PAX8 reporter	TWEAK-Fn14 inh	TROY NFkB inh	LGR2 antag	EBV LMP1 NFkB	EWS-Fli block
CC(=O)CSc1nc2cc3c(cc2cc1C#N)OCCO3	24	84*	40	61*	-11	24
C[C@H]1CN([C@@H](C)CO)C(=O)Cc2cc(NS(=O)(=O)c3cccs3)ccc2O[C@H]1CN(C)C	-11	nt	nt	-4	nt	-4
C[C@@H]1CCCCO[C@@H](CN(C)CC2CCCCC2)[C@H](C)CN([C@H](C)CO)C(=O)c2cc(NC(=O)Nc3ccccc3)ccc2O1	86*	nt	nt	4	nt	24
Cc1ccc(S(=O)(=O)Nc2ccc3c(c2)C(=O)N([C@@H](C)CO)C[C@@H](C)[C@H](CN(C)C(=O)Nc2ccc(F)cc2)O3)cc1	-11	nt	nt	-7	nt	9
Oc1[nH]c2ccccc2c1N=NC(=S)N1CCOCC1	nt	104*	1	nt	4	nt
CN1C(=O)c2cc(NC(=O)c3ccccc3Cl)ccc2OC[C@H]2O[C@@H](CC(=O)O)CC[C@H]21	12	nt	nt	-18	nt	-3
CO[C@@H]1CN(C)C(=O)c2cc(NC(=O)c3ccccc3)ccc2OC[C@@H](C)N(C(C)=O)C[C@H]1C	nt	nt	nt	-5	nt	-1
COCC(=O)N1C[C@H](C)[C@@H](OC)CN(C)C(=O)c2cc(NS(C)(=O)=O)ccc2OC[C@@H]1C	8	nt	nt	8	nt	-3
Cc1noc(C)c1NC(=O)N(C)C[C@H]1Oc2ncc(C#CCN(C)C)cc2C(=O)N([C@H](C)CO)C[C@H]1C	nt	nt	nt	-24	nt	-7
C[C@@H]1CN([C@H](C)CO)S(=O)(=O)c2ccc(-c3ccncc3)cc2O[C@@H]1CN(C)C(=O)C1CCCCC1	nt	nt	nt	-9	nt	20
CCOc1ccc(/C=N/NC(=O)c2[nH]ncc2Br)c(O)c1	-18	76*	24	?	3	-56
Cc1c(Cl)cccc1NC(=S)NCCc1ccc(F)cc1	-17	71*	-2	3	-9	2
CC(=O)c1ccc(NC(=S)Nc2cccc3ccccc23)cc1	-14	33	72*	-7	0	-11
C[C@@H]1CN([C@H](C)CO)C(=O)c2cc(NC(=O)c3ccncc3)ccc2O[C@@H](C)CCCCO[C@H]1CN(C)C(=O)c1ccncc1	-3	nt	nt	-3	nt	nt
CCN(CC)S(=O)(=O)c1ccc(N/N=C/c2cccnc2)nc1	11	-9	4	16	-4	1
Cc1cc(Br)ccc1NC(=O)CN(C)C(=O)c1cc(S(=O)(=O)N(C)C)ccc1N1CCCC1	21	88*	-5	1	0	nt
O=[N+]([O-])c1ccc(NC(c2ccccc2)c2ccc3cccnc3c2O)cc1 (stereo unspecified)	83*	4	0	27	57*	13
COCC(=O)N(C)C[C@@H]1Oc2ncc(-c3ccc(F)cc3)cc2C(=O)N([C@H](C)CO)C[C@H]1C	nt	nt	nt	10	nt	-4
CCc1nnc(NC(=O)c2nc(S(=O)(=O)Cc3cccc(C)c3)ncc2Cl)s1	28	97*	46	-19	66*	nt
COc1ccc(S(=O)(=O)N2CCN(CC(=O)Nc3cccc(F)c3)CC2)cc1	nt	-8	-14	-17	-1	nt
CCN1[C@@H]2Cn3c(ccc(-c4ccccc4F)c3=O)[C@H]1[C@@H](C(=O)NCc1ccc(F)cc1)[C@@H]2CO	-1	nt	nt	3	nt	3
COc1cccc(S(=O)(=O)Nc2ccc3c(c2)C(=O)N(C)C[C@@H](OC)[C@H](C)CN(Cc2ccccc2F)[C@H](C)CO3)c1	4	nt	nt	-7	nt	18
O=C(Nc1ccccn1)c1sc2cccc(F)c2c1Cl	-4	63*	13	15	-6	-67
N/C(=N\OC(=O)/C=C/c1ccccc1)c1ccccn1	-82	56*	47	32	9	-34
C[C@H]1CN([C@@H](C)CO)C(=O)c2cc(-c3cccnc3)cnc2O[C@H]1CN(C)C(=O)C1CCOCC1	nt	nt	nt	-5	nt	-18
SMILES	PAX8 reporter	TWEAK-Fn14 inh	TROY NFkB inh	LGR2 antag	EBV LMP1 NFkB	EWS-Fli block
Cn1c(NCc2ccccc2)nc2c1c(=O)n(Cc1ccccc1)c(=O)n2C	nt	15	1	29	0	nt
COc1ccc(N(C(=O)/C=C/C(=O)Nc2cc(C)on2)C(C(=O)NC2CCCC2)c2ccccc2C)cc1 (stereo unspecified)	71*	36	3	16	18	4
COc1cccc(-n2nnnc2SCC(=O)NCc2ccc3c(c2)OCO3)c1	nt	81*	-8	-7	2	8
COc1ccc(Cc2nc(-c3ccncc3)no2)cc1	-24	36	50*	-10	-4	-8
COc1ccc(NC(=O)N(C)C[C@@H]2OCCCC[C@H](C)Oc3ccc(NC(=O)NC4CCCCC4)cc3C(=O)N([C@H](C)CO)C[C@@H]2C)cc1	-23	nt	nt	57*	nt	-2
COc1cc(SC)ccc1C(=O)N1CCN(Cc2ccccc2)CC1	6	-9	-5	7	19	8
COc1ccc(-c2c[n+](CC(=O)OC3CC(C)CCC3C(C)C)c3n2CCC3)cc1 (stereo unspecified)	91*	43	38	34	4	21
CC1CCC/C(=C(\C#N)c2nc(-c3cc4ccccc4oc3=O)cs2)C1 (stereo unspecified)	-57	64*	66*	-51	-26	nt

Source: PubChem BioAssay (several laboratories)
